# An excerpt weighted towards active compounds, which were near 4.2% of everything screened.
# hgDAF12 agonist – hgDAF-12 agonism, primary luciferase screen; HEK293 GAL4-hgDAF12 UAS-luciferase reporter, agonist luminescence; normalized to butyrate control; activation, % at 6.8 µM; 370,000 tested, 1.8% active; AID 687014;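 active = activation above a cutoff set at the mean of all screened compounds plus 3 SD, cut at about 10% in these data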;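 note: 0% = DMSO wells and 100% = sodium butyrate wells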
# ssDAF12 agonist – activates DAF-12 receptor from parasite S. stercoralis; HEK293 ssDAF-12/GRIP1 lit1-tk-luc reporter, luminescence; % of 3 µM dafachronic acid response; activation, % at 6.8 µM; 370,000 tested, 1% active;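 active = activation above the mean over all tested compounds plus 3 SD, cut at about 0.9% in these data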;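 note: 0% = DMSO-only wells and 100% = 3 µM delta7-dafachronic acid wells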
# Wnt bcat act – Wnt/beta-catenin pathway activation | 300,000 tested, 1.2% active | Wnt/beta-catenin reporter cell assay, activator, plate reader | activation, % at 9.35 µM | AID 743398; in the data active = activation above about 30%, passing the limit was not always enough;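 note: 0% = neutral control wells and 100% = positive control wells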
# hcDAF12 agonist – activates DAF-12 receptor from parasite H. contortus | HEK293 hcDAF-12 lit1-tk-luc reporter, luminescence; 0% DMSO, 100% Δ7-dafachronic acid | activation, % at 6.8 µM | 370,000 tested, 1.4% active | AID 652067;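 active = activation above the mean of all tested compounds plus 3 SD, cut at about 5.5% in these data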;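 note: 100% = response to 3 µM Δ7-dafachronic acid high control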
# DAX1 inh – DAX1 (NR0B1) inhibition, primary screen; HEK293T StAR-luciferase reporter, SF-1/DAX-1 repression relief; 370,000 tested, 1.1% active; inhibition, % at 6.8 µM;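 active = inhibition above the mean over all tested compounds plus 3 SD, cut at about 3.6% in these data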;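 note: 0% = DAX-1 cells with DMSO and 100% = cells lacking DAX-1 with DMSO; higher inhibition means more luminescence from relief of DAX-1 repression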
# esBAF inh – inhibitors of esBAF chromatin remodeling in mouse ES cells; reporter increase, % at 12.5 µM; 350,000 tested, 2% active; Bmi1-luciferase knock-in reporter, 24 h; 100% = twice the neutral-well signal; in the data active = activation above about 40%;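 note: 0% = median of the plate's neutral control wells and 100% = double that signal; a rise in the Bmi1 reporter signal indicates esBAF inhibition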
# Numbers without * were called inactive; ? = inconclusive; . = no result shown.
SMILES,hgDAF12 agonist,ssDAF12 agonist,Wnt bcat act,hcDAF12 agonist,DAX1 inh,esBAF inh
CCc1c(C)nc(SCC(N)=O)c(C#N)c1C,1,-1,.,-2,0,0
Cc1ccc(-c2ccc(CCC(=O)O)o2)cc1,0,2.6*,.,-1,0,8
O=C(CN1C(=O)NC2(CCCCCC2)C1=O)c1ccc2c(c1)OCCO2,11*,0,67*,6.4*,2,37
Cn1cc(Br)c(C(=O)NNC(=O)c2ccc(Cl)cc2)n1,7,-1,51*,2,2,30
C[C@@H]1CN([C@H](C)CO)C(=O)c2cccc(NC(=O)c3cnccn3)c2O[C@H]1CN(C)S(C)(=O)=O,.,.,.,.,.,-4
CCNC(=O)C[C@H]1CC[C@@H]2[C@H](COc3ccc(NC(=O)NC(C)C)cc3C(=O)N2C)O1,.,.,.,.,.,0
CC(C)N(C)c1ncnc2c1ncn2[C@H]1CN(Cc2cccnc2)C[C@@H](CO)O1,-1,8.1*,-3,-1,-1,-11
Cc1ccc2cc(C#N)c(SCC(=O)NCc3ccco3)nc2c1,1,-2,.,-2,-1,18
COC(=O)C(C)N1C(=O)S/C(=C/c2cc(C)n(-c3ccccn3)c2C)C1=O (stereo not given),7,0,57*,2,2,-9
O=C(C[C@@H]1C=C[C@H](NS(=O)(=O)c2ccccc2F)[C@H](CO)O1)NCCCN1CCOCC1,.,.,.,.,.,0
CN(C(=O)c1cccc(NC(=O)Cc2ccc(NC(=O)C3CCN(C(=O)c4ccccc4)CC3)cc2)c1)C1CCC1,-1,1.2*,-2,-1,0,1
O=C(O)[C@H](Cc1ccccc1)N1Cc2ccccc2C1=O,1,-1,0,2,1,-2
COc1ccc(NC(=O)CCN2CCN(S(=O)(=O)c3ccc(Cl)cc3)CC2)cc1,-2,-2,-3,-1,-1,1
Cc1ccc2nc(SCC(=O)NCc3ccco3)c(C#N)cc2c1,6,0,59*,1,1,18
C[C@H](CO)N1C[C@H](C)[C@@H](CN(C)S(C)(=O)=O)Oc2ccc(NC(=O)Nc3ccc(C(F)(F)F)cc3)cc2CC1=O,.,.,.,.,.,-1
Cc1ccc(-c2ccc3c(c2)O[C@@H](CN(C)C(=O)CN(C)C)[C@H](C)CN([C@@H](C)CO)S3(=O)=O)cc1,.,.,.,.,.,0
CCC1(c2ccccc2)NC(=S)N(c2ccc(C)cc2)N1 (stereo not given),6,0,2,2,0,45*
COc1cc2c(cc1NC(=O)COC(=O)C(CCSC)NC(=O)c1ccccc1Cl)oc1ccccc12 (stereo not given),-1,2.5*,10,5,1,.
Cc1nc(NC(=O)CN2CCOCC2)sc1-c1ccccc1,8,-1,14,0,0,50*
CCC(C)C(=O)Nc1nnc(-c2cccs2)s1 (stereo not given),6,-1,34*,0,1,?
O=C(O)c1ccc(NCc2nc3ccccc3n2Cc2ccccc2)cc1,-1,-1,2,-1,0,5
O=C(NCCc1ccccc1)c1noc2c1CCc1ccccc1-2,3,-1,.,-1,0,9
CCNC(=O)C[C@H]1CC[C@H]2[C@H](COc3ccc(NC(=O)c4ccccc4Cl)cc3C(=O)N2C)O1,.,.,.,.,.,-2
Cc1ccc(NC(=O)c2ccc(Cl)c(S(=O)(=O)NCc3ccco3)c2)c(O)c1,4,1,9,5,3.9*,11
Cc1ccc(NC(=O)c2cncc(Br)c2)cc1S(=O)(=O)N(C)C,7,1.4*,.,1,3,39
SMILES,hgDAF12 agonist,ssDAF12 agonist,Wnt bcat act,hcDAF12 agonist,DAX1 inh,esBAF inh
Cc1cc(C)n(-c2cc(C(C)(C)C)nc3c(-c4ccc(Cl)cc4)cnn23)n1,1,-1,.,-2,0,17
O=C(N[C@@H]1CC[C@@H](CCNS(=O)(=O)c2ccccc2)O[C@@H]1CO)c1cccc(F)c1,.,.,.,.,.,3
CCCc1nc(Nc2nc3ccccc3o2)nc(C)c1C(=O)OCC,7,-1,.,0,2,63*
CC(C)NC(=O)N1C[C@@H]2[C@H](c3ccccc31)[C@@H](CO)N2C(=O)Nc1ccccc1,.,.,.,.,.,-1
Nc1ccc2cc3ccccc3cc2c1,10,-1,9,5,1,49*
O=C(/C=C/c1ccc2c(c1)OCCCO2)c1ccc2ccccc2c1O,-2,-1,6,-2,0,45*
Cc1ccc(-c2ccc(SCC(=O)NC3CCCC3)nn2)cc1,0,-1,7,0,1,.
CC(C)NC(=O)N[C@H]1CC[C@H](CCNC(=O)C2CCC2)O[C@@H]1CO,.,.,.,.,.,3
CC(C)(C)c1ccc(/C=N/Nc2ccc(C(=O)O)cc2)cc1,-15,-2,.,-5,-2,.
CC(C)N(C(C)C)S(=O)(=O)c1ccc(NN)nc1,-1,0,0,0,0,-3
C[C@H]1CN([C@@H](C)CO)C(=O)c2ccccc2-c2ccccc2CO[C@@H]1CN(C)C(=O)Nc1ccccc1C(F)(F)F,.,.,.,.,.,-1
CC(C)c1ccc(CN(C)C(=O)c2ccc(S(=O)(=O)NCc3ccco3)cc2)cc1,-4,-2,34*,-3,-4,-2
CC(C)c1cn(CC[C@@H]2CC[C@@H](NC(=O)c3cccc(F)c3)[C@@H](CO)O2)nn1,.,.,.,.,.,-2
O=[N+]([O-])c1ccc(-c2cn3ccccc3n2)cc1,7,0,35*,2,2,.
CC(=O)c1ccc(OCc2cc(C(=O)N3CC[C@@H]4CCCC[C@H]4C3)no2)cc1,10,0,37*,2,1,69*
C[C@H](CO)N1C[C@H](C)[C@@H](CN(C)Cc2cccnc2)OCc2ccccc2-c2c(n(C)c3ccccc23)C1=O,.,.,.,.,.,0
Cc1ccc(-c2nc3c4ccccc4ccn3c2Cc2ccsc2)cc1,9,1.4*,8,4,0,16
O=C(O)CC(CN1C(=O)c2ccccc2C1=O)c1ccccc1 (stereo not given),-2,-2,45*,-1,0,-10
N#C/C(=N\Nc1ccc(Br)cc1)C(=N)N1CCOCC1,7,0,12,2,1,56*
CN(C)C(=O)[C@@H]1[C@@H](CO)[C@@H]2Cn3c(ccc(-c4cccnc4)c3=O)[C@@H]2N1Cc1ccccc1F,.,.,.,.,.,6
Cc1cccc(NC(=O)Cn2c(O)c(N=NC(=O)c3ccccc3O)c3ccccc32)c1,2,1,.,6.0*,0,.
CCN1[C@@H]2c3ccc(-c4cccc(OC)c4)c(=O)n3C[C@H]1[C@H](CO)[C@H]2C(=O)N(C)C,.,.,.,.,.,-2
CC(C)C(=O)Nc1nc2cc3c(cc2s1)OCO3,10,-1,29,2,1,68*
CC(=O)c1sc(Nc2ccccc2)nc1C,4,-1,1,2,0,36
N#Cc1ccccc1OCCN1C(=O)c2ccccc2C1=O,3,-1,.,4,1,56*
Cc1ccc(-c2[nH]c3ccccc3c2SCCNC(=O)c2cc3ccccc3oc2=O)cc1,3,0,3,6.5*,0,9

# High-throughput results deposited in PubChem BioAssay by several laboratories.
